Experimental findings from ChEMBL document CHEMBL4888484, “Replenishing the malaria drug discovery pipeline: Screening and hit evaluation of the MMV Hit Generation Library 1 (HGL1) against asexual blood stage Plasmodium falciparum ,using a nano luciferase reporter read-out” (2022) are described below.

Each structure is given as a SMILES string. Screen size: about 150,000 compounds; about 540 (0.36%) showed an effect of 50% or more. The sample holds strong results, similar compounds and a random draw of the others, so the mix is not that of the screen.

This assay relates to Plasmodium falciparum. Kind of assay: Primary screen in NF54 nanoGlo assay, in single point, at 2uM, 72h; a lower Z score goes with more inhibition. Type of assay: functional, Erythrocyte. The conditions noted are these: timepoint 72 hour.
What is called % Inhibition is the drop in the measured response relative to a control, in per cent. Consider `Brc1ccc(-c2nc(Cn3ccnn3)co2)cc1`, for which the “% Inhibition” value was -11% and the Z score is listed as 1.68.
The corresponding values for `O=C(NCCCn1ccnc1)[C@@H]1Cc2c(ccc3ccccc23)O1` are 4% and -0.47.
Taken in the same sequence, the figures for `Cc1nn(C2CCCC2)c2nc(-c3cc(CN(C)C)cs3)[nH]c12` were 69% and -9.28.
Taken in the same sequence, the figures for `Cc1n[nH]nc1-c1nc(-c2ccncc2)nn1[C@H]1CCS(=O)(=O)C1` were -6% and 0.87.
Regarding `CC12CN(S(=O)(=O)c3ccccc3)C3(C(=O)O)CC1CCC23C` (stereo not given), the “% Inhibition” value was 6% and the Z score turned out to be -0.98.
The corresponding values for `CCc1cccc(NC(=O)N2CCN(c3nccs3)CC2)c1` are -2% and 0.21.
The corresponding values for `C[C@H]1CCCN(c2nc(-c3ccccn3)nc3ccccc23)C1` are 96% and -9.05.
The corresponding values for `Cc1nonc1CC(=O)NCCCn1ccnn1` are -4% and 0.49.
For the compound `CC(C)N(C)C(=O)C1CCN(C(=O)[C@@H](N)C(C)(C)C)CC1`, the “% Inhibition” value stood at -1% and the Z score is on record as 0.1.
Taken in the same sequence, the figures for `Cc1cccn(CC(=O)NCC(=O)Nc2cccnc2)c1=O` were -6% and 0.7.
The corresponding values for `Nc1nc(-c2ccccc2)c2cc3c(nn12)C[C@H](c1ccc(F)cc1)CC3=O` are 57% and 0.5.
With `CC(=O)Nc1ccc(-c2cn3c4ccccc4ccc3[n+]2C)cc1`, the “% Inhibition” value amounted to 87% and the Z score is recorded as -10.86.
Taken in the same sequence, the figures for `O=C(NCCc1nc2ccccc2[nH]1)C(F)(F)c1ccc(F)cc1` were 4% and -0.36.
As for `O=S(=O)(Nc1cccc2ccccc12)c1cccs1`, the “% Inhibition” value is 35% and the Z score was found to be -3.95.
As for `O=C(N[C@@H](Cn1nccn1)c1ccccc1)c1ccncc1`, the “% Inhibition” value stood at -13% and the Z score is given as 1.97.
In the case of `Cc1cnn(C2CN(CC(=O)N3CC(=O)Nc4ccccc43)C2)c1`, the “% Inhibition” value is listed as -10% and the Z score came out at 1.59.
Turning to `CNC(=O)Nc1cccc(NC(=O)c2cncc(-c3cnn(C)c3)c2)c1`, the “% Inhibition” value was found to be 24% and the Z score is on record as -3.15.
Taken in the same sequence, the figures for `Cc1cc(NC(=O)c2ccc3c(c2)C(=O)N(C[C@H]2CCCO2)C3=O)no1` were -8% and 1.45.
Turning to `O=c1nc2n(nc1-c1ccccc1)C1(CCC1)Nc1ccccc1-2`, the “% Inhibition” value is reported as 54% and the Z score was -13.48.
The corresponding values for `Cc1ccc(-c2csc(-c3nc(-c4ccccc4)cs3)n2)c(C)c1` are 10% and -1.13.
Taken in the same sequence, the figures for `CCc1nsc(N2CC(C)N(CC#N)C(C)C2)n1` (stereo not given) were -3% and 0.45.
The corresponding values for `COc1cc(C(=O)NCCNC(=O)c2cc(-c3ccccc3)nc3ccccc23)cc(OC)c1OC` are -11% and 1.69.
As for `CCC(=O)N(Cc1ccc(-c2ccc(Cl)cc2)o1)[C@H]1CCS(=O)(=O)C1`, the “% Inhibition” value is 63% and the Z score was -8.22.
Turning to `CC[C@@H](c1ccccn1)n1cc(-c2cc(CN(C)C)cs2)nn1`, the “% Inhibition” value is -6% and the Z score worked out at 0.72.
Turning to `COc1cc(C(=O)Nc2[nH]c(=O)ncc2F)ccc1Cl`, the “% Inhibition” value was determined as 76% and the Z score was -11.96.
The corresponding values for `Cc1ccc(NC(=O)c2c(C)nc3sc(C(=O)NCc4ccccc4)c(N)c3c2-c2ccccc2Cl)c(C)c1` are 90% and -8.85.
In the case of `C[C@@H](c1nc(C(C)(C)C)no1)N1CCN(C(c2ccccc2)c2ccccc2)CC1`, the “% Inhibition” value is recorded as -18% and the Z score was determined as 1.54.
Taken in the same sequence, the figures for `COCCCn1c(NS(=O)(=O)c2ccc3ccccc3c2)c(S(=O)(=O)c2ccc(C)cc2)c2nc3ccccc3nc21` were 57% and -8.33.
Regarding `CN1CCC(NCCOCc2ccc(Cl)cc2Cl)CC1`, the “% Inhibition” value is 0% and the Z score amounted to 0.
Taken in the same sequence, the figures for `Cc1ccccc1C(=O)Cc1ncc[nH]1` were 87% and -5.77.
Taken in the same sequence, the figures for `CC(NS(=O)(=O)N(C)C(C)C)C1CCCO1` (stereo not given) were -8% and 1.17.
On to `CCn1c(CN2CCCC2)nc2cc(S(=O)(=O)N3CCCCC3)ccc21`, for which the “% Inhibition” value turned out to be -46% and the Z score is 5.44.
Turning to `O=C(c1cccs1)N(Cc1ccccn1)c1nc2ccccc2s1`, the “% Inhibition” value is recorded as 4% and the Z score is -0.46.
Taken in the same sequence, the figures for `COC(=O)C1=C(c2ccccc2)S/C(=C2/C(=S)C(C)(C)Nc3ccc(C)cc32)S1` were -8% and 0.99.
Taken in the same sequence, the figures for `COC[C@H]1CCCCN1C(=O)c1ccnc(C2CCCC2)n1` were 7% and -1.03.
The corresponding values for `CCCOc1ccc(C2C3C(=O)N(c4cccc5ccccc45)C(=O)C3ON2c2ccccc2)cc1OC` (stereo not given) are -14% and 1.48.
Consider `COc1cccc(C(=O)N(Cc2ccc(C)cc2)c2cccc(CC(=O)N[C@@H](C)c3ccccc3)c2)c1`, for which the “% Inhibition” value was -8% and the Z score is given as 1.49.
On to `CC(=O)Nc1c(-c2ccc(F)cc2)c(C)nn1-c1ccc(C(=O)Nc2cccc(F)c2)cc1`, for which the “% Inhibition” value is given as -5% and the Z score turned out to be 0.93.
Taken in the same sequence, the figures for `Cn1cc(Br)c2nc[nH]c(=O)c21` were -14% and 1.39.
Taken in the same sequence, the figures for `NC(=O)C1CCN(C(=O)Cc2ccc(-c3ccccc3)cc2)CC1` were -4% and 0.36.
Taken in the same sequence, the figures for `N#Cc1c(NC(=O)Nc2cn3ccccc3c2C#N)cn2ccccc12` were 65% and 1.13.
Turning to `O=C(Nc1ccccc1C(=O)N1CCCCC1)[C@H]1CCCN(S(=O)(=O)c2cccs2)C1`, the “% Inhibition” value was 3% and the Z score worked out at -0.58.
The corresponding values for `COC1(C)CC(N(C)C(=O)[C@@H]2Cc3cncn3C(=O)N2)C1(C)C` (stereo not given in full) are -3% and 0.52.
Taken in the same sequence, the figures for `O=C(Cn1cc(-c2ccccc2)ncc1=O)NC[C@@H]1CCCN2CCCC[C@H]12` were -8% and 0.97.
The corresponding values for `CCC1([C@@](O)(C#CCN2CCCCCC2)c2ccccc2)CCCC1` are -16% and 1.41.
`CN(C(=O)OC(C)(C)C)[C@H]1CCCN(C(=O)c2ccn(C)c(=O)c2)C1`: the “% Inhibition” value turned out to be 3% and the Z score is on record as -0.37.
Consider `COC(=O)c1cn(Cc2cccnc2)cc2c(O)nnc1-2`, for which the “% Inhibition” value is given as 0% and the Z score is listed as -0.02.
Taken in the same sequence, the figures for `Oc1ccccc1CNc1cccc2cccnc12` were 96% and -8.95.
Take `COc1cc(-c2cc(-c3cccnc3)c3c(ccc4ccccc43)n2)cc(Cl)c1O`: the “% Inhibition” value is on record as 18% and the Z score was found to be -2.48.
In the case of `Cc1nn(C)c(Cl)c1-c1nc2c([nH]1)c(C)nn2C1CCCCC1`, the “% Inhibition” value is listed as 1% and the Z score is given as -0.09.
With `COCC(=O)N[C@H]1CO[C@H]2[C@@H]1OC[C@@H]2Nc1nccc(-c2cccc(C#N)c2)n1`, the “% Inhibition” value turned out to be 50% and the Z score is listed as -0.95.
Taken in the same sequence, the figures for `CCOc1cccc(CN2CCC(C)(c3noc(C4CCOCC4)n3)CC2)c1` were -13% and 1.51.
The corresponding values for `CC(C)(C)OC(=O)N1CCC1CN1CCCC(c2nnc(N)o2)C1` (stereo not given) are 32% and -3.65.
The corresponding values for `COc1cccc(CNC(=O)c2cnn3c4c(cnc23)C[C@@H](C)CC4)c1` are 0% and 0.03.
For `Fc1ccccc1N1CCN(C2CCN(Cc3ccncc3)CC2)CC1`, the “% Inhibition” value was 20% and the Z score is reported as -2.44.
The corresponding values for `CN(CC[C@H]1CCCCO1)Cc1ccc2cc(O)ccc2c1` are -1% and 0.18.
In the case of `Cc1cc(OC[C@@H](O)CNC(C)(C)CC(C)(C)C)cc(C)c1Cl`, the “% Inhibition” value is reported as 51% and the Z score is -6.83.
Taken in the same sequence, the figures for `COc1ccc(-c2cc3c(=O)n(CCNC(=O)Cc4ccc(F)cc4)ccn3n2)cc1` were -7% and 1.17.
Taken in the same sequence, the figures for `CC(C)Nc1nc2nonc2n2nnnc12` were 31% and -3.95.
Taken in the same sequence, the figures for `CC(NC(=O)NC(C)c1ccc(-c2cccnc2)cc1)c1ccncc1` (stereo not given) were 7% and -1.01.
For `CN1C(=O)[C@@H]2CCCCN2c2ccc(C(=O)N3CCN(C(=O)c4ccco4)CC3)cc21`, the “% Inhibition” value stood at 1% and the Z score was -0.14.
Taken in the same sequence, the figures for `CCCc1c(C(=O)N2CCNc3ncccc32)cnn1C1CCCC1` were -7% and 1.14.
The corresponding values for `Cc1cc(NC(=O)Cc2ccc(-c3ccccc3)cc2)n(-c2nc3c(c(=O)[nH]2)CCC3)n1` are -4% and 0.86.
The corresponding values for `Cc1cc2ncc(-c3nc([C@H]4CCOC(C)(C)C4)no3)c(C)n2n1` are -5% and 0.67.
Consider `O=C(CN1CCC(O)CC1)N1CCC(c2ccccc2)=N1`, for which the “% Inhibition” value is listed as -5% and the Z score is reported as 1.01.
The corresponding values for `CNC(=O)[C@@H]1C[C@H](Oc2ccccc2)CN1S(C)(=O)=O` are -12% and 1.64.
Taken in the same sequence, the figures for `O=C(Nc1cccc(C(F)(F)F)c1)C1(F)C(F)(F)C(F)(F)C(F)(F)C(F)(F)C1(F)F` were 2% and -0.22.
The corresponding values for `Cc1nn(-c2ccc(Br)cc2)c(NC(=O)N(C)[C@@H](C)c2ccccc2F)c1C` are 2% and -0.23.
In the case of `CN(CC1(CO)CCCC1)C(=O)CN1CCCCC1`, the “% Inhibition” value is reported as -8% and the Z score is on record as 1.48.
Taken in the same sequence, the figures for `Cc1cc(NC(=O)c2cccc(-n3ccnn3)c2)nc(=O)[nH]1` were -14% and 2.12.
For `CS(=O)(=O)N1C[C@H]2CC[C@@H](C1)N(C(=O)c1ccc3[nH]nnc3c1)C2`, the “% Inhibition” value was -7% and the Z score is 1.17.
For the compound `CCOc1ccc([C@@]2(O)CN3C=CC=CC3=[N+]2c2ccccc2)cc1`, the “% Inhibition” value is listed as -39% and the Z score is listed as 4.59.
As for `Cc1cccc(CN(Cc2cccc(C)n2)C[C@H]2CCCCO2)n1`, the “% Inhibition” value is 90% and the Z score is recorded as -9.86.
Taken in the same sequence, the figures for `Cc1ccc(N2CCOCC2)c(NC(=O)C2CCCCC2)c1` were -1% and 0.12.
Taken in the same sequence, the figures for `COc1ccccc1Oc1cn[nH]c1-c1ccc(OCc2ccccc2C)cc1O` were -7% and 0.65.
The corresponding values for `COc1cccc(CCn2ccnc2C(C)C)c1` are -4% and 0.93.
As for `COc1cc2c(cc1OC)CN(C(=O)c1ccc(N3CCOCC3)nc1)CC2`, the “% Inhibition” value was 2% and the Z score is recorded as -0.32.
In the case of `COc1ccc(C2N[C@H](C(=O)O)Cc3c2[nH]c2ccccc32)cc1` (stereo not given in full), the “% Inhibition” value was -14% and the Z score is given as 2.25.
Take `Clc1cccc(-c2ccc(CN3CCN([C@H]4CCNC4)CC3)o2)c1`: the “% Inhibition” value is reported as -17% and the Z score was 1.55.
Taken in the same sequence, the figures for `CCn1cnc2c(N3CCC[C@H](CC(C)(C)C(N)=O)C3)ncnc21` were 8% and -1.51.
